High-throughput results as filed in PubChem.
AmpC inh detg – AmpC beta-lactamase inhibition with detergent present. AID 485294. P00811. AmpC hydrolysis of nitrocefin, absorbance 480 nm, 0.01% Triton. hit rate 0.041% among 370,000. Potency, µM (series often up to 114 µM), for inactives: at the highest dose activity change, negative = inhibition, most hits filed as inhibitors;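 also: 0% = no-compound wells and -100% = no-enzyme wells; nearly all actives have a fitted effect of over 25% in size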
Target sequence (P00811 whole entry, looked up): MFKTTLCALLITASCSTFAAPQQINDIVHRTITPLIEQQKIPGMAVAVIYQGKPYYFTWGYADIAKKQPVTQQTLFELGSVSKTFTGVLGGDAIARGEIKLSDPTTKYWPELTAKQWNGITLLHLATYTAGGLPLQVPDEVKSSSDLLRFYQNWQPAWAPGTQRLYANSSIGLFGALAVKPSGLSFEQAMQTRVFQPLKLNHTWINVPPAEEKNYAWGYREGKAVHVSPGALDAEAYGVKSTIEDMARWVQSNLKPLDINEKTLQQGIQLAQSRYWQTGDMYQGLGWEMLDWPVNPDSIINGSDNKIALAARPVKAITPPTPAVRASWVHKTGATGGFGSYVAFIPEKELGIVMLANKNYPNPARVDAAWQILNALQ
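AmpC (5.3 nM in the dispensed reagent) in 20 mM phosphate pH 7.0 with 0.01% (detergent screen) or 0.0001% Triton X-100 was preincubated with compounds for 15 min at room temperature. Nitrocefin was then added from an 800 uM solution, and hydrolysis was followed at 480 nm.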
SARS PLP yeast – inhibitors of SARS-CoV papain-like protease in yeast; Potency, µM (top dose mostly 32.9 µM), inactives show at the highest dose activity, positive = growth rescue, actives largely listed as activators; AID 485353; hit rate 0.19% among 330,000; S. cerevisiae expressing SARS-CoV PLpro, growth rescue; calls by dose curve; also: 0% is about no effect; nearly all actives have a fitted effect of over 55% in size
Sm TGR block – S. mansoni TGR enzyme inhibition; hit rate 3% among 360,000; purified TGR, DTNB reduction, TNB absorbance 405 nm; AID 485364; Potency, µM (doses to about 114 µM), for inactives: at the highest dose activity change, negative = inhibition, most hits filed as inhibitors; Q962Y6; also: % is scaled to controls: 0 for no effect and ±100 for the full control effect; nearly all actives have a fitted effect of over 60% in size
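TGR 20 nM + NADPH 100 uM (dispensed conc.), cpd preinc 15 min RT; start with NADPH (500 uM addition) then DTNB (15 mM addition). Kinetic TNB absorbance, 405 nm filter. Four-parameter Hill fit across titration.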
AmpC no deterg – AmpC beta-lactamase inhibition without detergent; AmpC nitrocefin hydrolysis, absorbance 480 nm, 0.0001% Triton; Potency, µM (series often up to 57.1 µM), inactives show at the top dose activity change, negative = inhibition, usual class: inhibitors; hit rate 0.52% among 330,000; AID 485341;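 also: plate controls were no compound for no effect and no enzyme for full effect; nearly all actives have a fitted effect of over 20% in size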
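20 mM phosphate pH 7.0 + 0.01% (detergent screen) or 0.0001% Triton X-100; 5.3 nM AmpC reagent; cpd preinc 15 min RT; nitrocefin (800 uM stock) to start; A480 q20 s × 4 min; Activity was normalised to no-enzyme and no-compound control wells.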
RE007 growth inh – less growth of the S. pombe RE007 Vpr strain. S. pombe RE007 Vpr strain, BacTiter-Glo ATP luminescence, 24 h. Potency, µM (highest dose often 92.2 µM), for inactives: at the top dose activity change, negative = less growth, usual class: inhibitors. hit rate 0.21% among 360,000. AID 651644; active = well fitted falling curve with a large enough effect; inconclusive = small, poorly fitted or top-dose-only effect; inactive = no such curve, though single readings can be large or run the other way; also: % is scaled to controls: 0 for no effect and ±100 for the full control effect; nearly all actives have a fitted effect of over 50% in size
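Fission yeast RE007 carrying one integrated HIV-1 vpr copy, seeded at OD 0.01 in PMG+AL medium with 23 nL pinned compound. Grown 24 h at 30 degrees; viability read by BacTiter-Glo luminescence after 5 min.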
Tb PYK inh – inhibitors of Trypanosoma brucei pyruvate kinase | AID 624173 | TbPYK enzyme, Kinase-Glo Plus ATP luminescence, 45 min | Potency, µM (top dose mostly 76.8 µM), inactives show top-dose activity, negative = inhibition, actives largely listed as inhibitors | hit rate 0.12% among 410,000; also: % is scaled to controls: 0 for no effect and ±100 for the full control effect; nearly all actives have a fitted effect of over 50% in size
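Enzyme and substrate buffer are dispensed first and compound is pin-transferred. ADP at 130 uM final then starts the reaction, which runs 45 min at room temperature. Detection reagent is added for 10 min before luminescence is imaged.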
Active calls of the source: *; ? = inconclusive; / = no result given; ! = not active in a repeat; [ ] = remark or other dose. Only some compounds are listed: those with a hit (about 3.3% of all), similar ones and a draw of the others. Unless noted, calls follow the shape of the dose curve; as a rule, active = well fitted curve in the direction sought with a large enough effect; inconclusive = small, poorly fitted or top-dose-only effect, or another doubt; inactive = no such curve, though single readings can be large; an effect the other way counts as inactive or inconclusive. Potency is read from the fitted curve at half-maximal effect.

SMILES | AmpC inh detg | SARS PLP yeast | Sm TGR block | AmpC no deterg | RE007 growth inh | Tb PYK inh
CCCC[C@]12Cc3cc(C#N)ccc3C(O1)c1c(cc(C)n(Cc3ccccc3)c1=O)O2 | ? | -9%[6.58 µM] | 1%[22.9 µM] | -34%[11.4 µM] | / | /
CCOc1ccc2c(c1)/C(=C(\C(Cl)=C(Cl)Cl)[N+](=O)[O-])N2 | 8% | -7% | 5.6µM* | -22% | 7% | 1%
COCC(=O)Nc1ccccc1-c1ccccc1 | ? | 0% | 6% | -27% | -13% | 1%
CCC1C(=O)NCCN1Cc1nc(-c2ccc(C)s2)oc1C (stereo not given) | 6% | 1% | 40µM* | 5% | 7% | 0%
COc1ccccc1NC(=O)CN(Cc1ccco1)C(=O)c1cc2ccccc2o1 | -15% | 0% | 22µM* | -38%[11.4 µM] | / | /
Cn1c(SCC(=O)Nc2ccc(F)cc2F)nnc1-c1cccnc1 | ? | 16% | 0% | 0.32µM* | 2% | -4%
COc1ccc(CN2C(=O)NC(=O)/C(=C\c3ccco3)C2=O)cc1 | ? | -3% | ? | -51% | -14% | ?
COc1ccc(-c2nc(CN3CCN(C(=O)c4ccco4)CC3)c(C)o2)c(F)c1 | -11% | 3% | 50µM* | 130% | -8% | 3%
N#CC1=C2SCN(c3ccccc3)CN2C(=O)CC1c1c(Cl)cccc1Cl (stereo not given) | -17% | 3% | 0% | 28µM* | -4% | 2.5µM*
O=C(COc1ccc(F)cc1)Nc1ccc(S(=O)(=O)N(Cc2ccccc2)c2ccccc2)cc1 | 17% | / | 1% | / | / | 5%
O=C(CCS(=O)(=O)c1ccccc1)Nc1nc2cc3c(cc2s1)OCCO3 | 3% | 2% | 10µM* | -3% | 8% | -2%
Oc1ccc(CNCc2ccc3c(c2)OCO3)c2cccnc12 | -9% | 4% | 5.6µM* | -15% | / | /
Cc1nnc(C(C)C)n1C1CC2CCC(C1)N2CC[C@H](NC(=O)C1CCC(F)(F)CC1)c1ccccc1 (stereo not given in full) | / | / | / | / | / | 11%
CCN(C(=O)c1sc2nc3n(c(=O)c2c1C)CCCCC3)c1ccc(OC)cc1 | 3% | / | 22µM* | / | / | 2%
COC(=O)CNC(c1ccccc1)c1cc(Br)ccc1NC(=O)c1ccccc1 (stereo not given) | 14% | / | 5% | / | / | 4%
O=C(NCc1ccccc1)c1cccn1-c1nnc(N2CCCCC2)s1 | 5% | / | -5% | / | / | 4%[15.4 µM]
CCOc1ccccc1NC(=O)Cn1nc(N2CCN(c3ccccc3)CC2)ccc1=O | 3% | / | 3% | / | / | 10%
Cc1ccc(C(=O)NNC(=O)c2ccccc2O)cc1S(=O)(=O)N1CCCCC1 | ? | 3% | 3% | 8.9µM* | -24% | 5%
Cc1ccc(-c2nc(CS(=O)(=O)CC(=O)NC(C)CCc3ccccc3)c(C)o2)cc1 (stereo not given) | 8% | / | -22% | / | / | -2%
O=CN1CCCN(C(=O)CC2C(=O)NCCN2Cc2cccc(Oc3ccccc3)c2)CC1 (stereo not given) | 3% | -3% | 13µM* | 163% | 3% | 5%
O=c1oc2ccccc2c(N2CCCCC2)c1CN1CCCCC1 | -4% | -24% | 18µM* | -29% | ? | -8%
Oc1ccc(/C=N/N2CCCCC2)c(O)c1O | -4% | 1% | 35µM* | -16% | 3% | ?
COc1ccc(CC(=O)NCc2nc3cccnc3n2Cc2ccc(C)cc2)cc1 | -2% | / | 1% | / | / | 2%
Nc1ccc2cc3ccc(N)cc3nc2c1 | / | / | / | / | / | -4%
CN(Cc1nccn1C)C(=O)CC1C(=O)NCCN1Cc1cccc(Oc2ccccc2)c1 (stereo not given) | 5% | 0% | -29% | 93% | -7% | -7%
SMILES | AmpC inh detg | SARS PLP yeast | Sm TGR block | AmpC no deterg | RE007 growth inh | Tb PYK inh
Cc1ccc(C)c(N2CCN(C(=O)Cn3cnc4nc5c(cc4c3=O)CCCC5)CC2)c1 | 5% | / | 5% | / | / | 0%
Cc1ccc(NC(=O)Cn2c(SCc3ccc(F)cc3)nc3cccnc32)cc1F | -2% | / | -5% | / | / | 6%
N#CCn1c(CCl)nc2ccccc2c1=O | 2% | -3% | 28µM* | -28% | 1% | -7%
COc1ccc(CN2C=C3C(=O)C(C)(OC(=O)C4CCCC4)C(=O)C=C3C=C2c2ccsc2)cc1 (stereo not given) | 4% | -5% | -6% | 30% | 7% | -10%
Cc1cn2c(=O)cc(COc3ccc(NC(=O)c4ccccc4C)cc3)nc2s1 | 11% | / | 2% | / | / | 5%
CN(C(=O)C1=CC(c2ccc3c(c2)OCO3)=NS(=O)(=O)N1C)c1ccccc1 | 21% | / | -24% | / | / | -2%
CC1=C(C(N)=O)C(c2ccc(C(C)C)cc2)n2nc(SCc3ccccc3)nc2N1 (stereo not given) | 8% | / | -14% | / | / | -1%
CCc1oc2ccccc2c1C(=O)CCN1CCCCC1 | ? | -2% | 7.9µM* | -15% | ? | -12%
COC(=O)c1ccc(CSc2ccc3nnc(-c4ccc(F)cc4)n3n2)o1 | -1% | 1% | -22% | -21% | -9% | -3%
O=C(CSCc1cc(=O)[nH][nH]1)Nc1ccc(F)cc1 | ? | 21% | -2% | -48% | 20% | -1%
CCCCCC(=O)NC(=S)Nc1ccc(N2CCOCC2)cc1 | -5% | 13µM* | -17% | -37% | -3% | 4%
CCC(=O)Nc1nnc(S(=O)(=O)N(C)Cc2ccc(Cl)cc2)s1 | 21% | / | 1% | / | / | -7%[15.4 µM]
Cc1cccc(C(=O)N(Cc2ccccc2F)C2CCS(=O)(=O)C2)c1 (stereo not given) | 15% | / | -2% | / | / | -1%
Cc1nc([N+](=O)[O-])cn1-c1ccc([N+](=O)[O-])cc1 | / | / | / | / | / | 1%
Cc1ccc(-c2cc(C(F)F)n3ncc(C(=O)N4CCN(c5ccccn5)CC4)c3n2)cc1 | -6% | -29% | 1% | 11µM* | -14% | -1%
Cc1ccc(S(=O)(=O)Nn2c(O)c(C=C3N=c4ccccc4=N3)sc2=S)cc1 | -3% | -1% | 13µM* | ? | 22% | 4%
O=C(NNC(=O)c1ccc(NC(=O)c2ccccc2)cc1)c1ccc(F)cc1 | ? | -2% | -19% | -31% | -3% | 2%
CCc1cccc(C)c1NC(=O)Cn1cc2c(n1)CCCC2 | 22% | / | 6% | / | / | 4%
